Tests used:
[1] = target: High affinity nerve growth factor receptor (Homo sapiens) (UniProt P04629); details: at 1 µM;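 further: each value is the mean percent inhibition of TRKA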
[2] = target: BDNF/NT-3 growth factors receptor (Homo sapiens) (UniProt Q16620); details: at 0.1 µM
[3] = target: BDNF/NT-3 growth factors receptor (Homo sapiens) (UniProt Q16620); details: at 1 µM
[4] = target: NT-3 growth factor receptor (Homo sapiens) (UniProt Q16288); details: at 0.1 µM
[5] = target: NT-3 growth factor receptor (Homo sapiens) (UniProt Q16288); details: at 1 µM
[6] = target: T1, Tyrosine-protein kinase TXK (Homo sapiens) (UniProt P42681); details: at 0.1 µM
T1 sequence (whole entry): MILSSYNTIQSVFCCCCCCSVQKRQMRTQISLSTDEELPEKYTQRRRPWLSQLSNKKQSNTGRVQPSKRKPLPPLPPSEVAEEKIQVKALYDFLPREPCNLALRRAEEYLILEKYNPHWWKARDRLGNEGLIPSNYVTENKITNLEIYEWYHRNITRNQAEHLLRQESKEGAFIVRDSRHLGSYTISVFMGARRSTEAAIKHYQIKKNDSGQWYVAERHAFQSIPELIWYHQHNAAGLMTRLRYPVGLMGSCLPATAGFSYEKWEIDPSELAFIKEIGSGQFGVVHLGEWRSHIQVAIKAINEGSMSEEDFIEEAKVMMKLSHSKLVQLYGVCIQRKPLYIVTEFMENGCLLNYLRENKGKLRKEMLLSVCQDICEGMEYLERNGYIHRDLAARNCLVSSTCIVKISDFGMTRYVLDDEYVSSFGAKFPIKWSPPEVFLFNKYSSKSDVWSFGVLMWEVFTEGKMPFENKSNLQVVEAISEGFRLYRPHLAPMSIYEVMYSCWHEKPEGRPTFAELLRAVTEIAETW

[7] = target: T1, Tyrosine-protein kinase TXK (Homo sapiens); details: at 1 µM
[8] = target: Non-receptor tyrosine-protein kinase TYK2 (Homo sapiens) (UniProt P29597); details: at 0.1 µM;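 further: each value is a mean of the inhibition readings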
[9] = target: T2, Dual specificity protein kinase TTK (Homo sapiens) (UniProt P33981); details: at 1 µM;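 further: reported figures are mean TTK inhibition at 1 µM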
T2 sequence (whole entry): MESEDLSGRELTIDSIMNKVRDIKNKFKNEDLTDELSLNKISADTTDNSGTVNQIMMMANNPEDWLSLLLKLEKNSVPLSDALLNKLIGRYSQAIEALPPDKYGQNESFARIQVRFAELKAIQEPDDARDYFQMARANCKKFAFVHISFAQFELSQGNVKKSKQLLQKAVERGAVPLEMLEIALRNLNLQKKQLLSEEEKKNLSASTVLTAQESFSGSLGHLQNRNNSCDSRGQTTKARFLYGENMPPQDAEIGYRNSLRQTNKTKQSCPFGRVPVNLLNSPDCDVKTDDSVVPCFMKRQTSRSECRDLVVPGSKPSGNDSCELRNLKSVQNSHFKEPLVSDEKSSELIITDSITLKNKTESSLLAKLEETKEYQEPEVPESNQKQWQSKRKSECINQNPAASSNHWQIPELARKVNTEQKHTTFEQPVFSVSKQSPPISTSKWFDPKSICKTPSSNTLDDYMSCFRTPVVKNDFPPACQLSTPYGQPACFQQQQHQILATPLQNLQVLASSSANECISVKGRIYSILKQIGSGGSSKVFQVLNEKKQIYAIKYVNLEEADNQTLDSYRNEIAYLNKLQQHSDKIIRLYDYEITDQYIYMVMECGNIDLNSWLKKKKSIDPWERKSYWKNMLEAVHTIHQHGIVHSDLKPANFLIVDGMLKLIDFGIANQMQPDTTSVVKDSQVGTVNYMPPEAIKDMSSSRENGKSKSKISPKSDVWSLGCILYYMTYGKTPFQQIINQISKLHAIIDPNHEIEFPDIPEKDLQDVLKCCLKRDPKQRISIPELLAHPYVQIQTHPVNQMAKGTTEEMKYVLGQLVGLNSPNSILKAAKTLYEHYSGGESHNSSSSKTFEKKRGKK

[10] = target: T3, Aurora kinase A (Homo sapiens) (UniProt O14965); details: at 0.1 µM
T3 sequence (whole entry): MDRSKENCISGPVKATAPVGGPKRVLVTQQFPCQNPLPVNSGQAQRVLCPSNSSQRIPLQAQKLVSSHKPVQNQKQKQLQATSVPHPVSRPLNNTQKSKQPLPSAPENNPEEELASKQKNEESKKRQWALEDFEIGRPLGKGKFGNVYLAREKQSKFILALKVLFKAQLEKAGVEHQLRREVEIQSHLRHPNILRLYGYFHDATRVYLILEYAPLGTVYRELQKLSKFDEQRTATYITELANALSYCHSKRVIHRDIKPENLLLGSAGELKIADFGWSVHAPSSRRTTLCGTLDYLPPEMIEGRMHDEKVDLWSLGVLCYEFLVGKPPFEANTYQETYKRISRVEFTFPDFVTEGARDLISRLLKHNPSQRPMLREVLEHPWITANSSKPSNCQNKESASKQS

[11] = target: T3, Aurora kinase A (Homo sapiens); details: at 1 µM
[12] = target: Aurora kinase B (Homo sapiens) (UniProt Q96GD4); details: at 0.1 µM
[13] = target: Aurora kinase B (Homo sapiens) (UniProt Q96GD4); details: at 1 µM
[14] = target: T4, Aurora kinase C (Homo sapiens) (UniProt Q9UQB9); details: at 0.1 µM
T4 sequence (whole entry): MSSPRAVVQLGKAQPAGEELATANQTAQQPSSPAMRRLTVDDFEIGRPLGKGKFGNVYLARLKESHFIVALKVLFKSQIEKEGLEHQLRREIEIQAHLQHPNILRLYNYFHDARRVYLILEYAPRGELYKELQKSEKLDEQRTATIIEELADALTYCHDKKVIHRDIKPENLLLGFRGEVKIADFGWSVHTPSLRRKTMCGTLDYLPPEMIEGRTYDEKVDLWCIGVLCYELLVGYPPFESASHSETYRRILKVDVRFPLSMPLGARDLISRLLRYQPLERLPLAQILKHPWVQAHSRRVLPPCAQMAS

[15] = target: T4, Aurora kinase C (Homo sapiens); details: at 1 µM
[16] = target: Serine/threonine-protein kinase 10 (Homo sapiens) (UniProt O94804); details: at 0.1 µM
[17] = target: Serine/threonine-protein kinase 10 (Homo sapiens) (UniProt O94804); details: at 1 µM
[18] = target: T5, Mitogen-activated protein kinase kinase kinase kinase 2 (Homo sapiens) (UniProt Q12851); details: at 0.1 µM
T5 sequence (whole entry): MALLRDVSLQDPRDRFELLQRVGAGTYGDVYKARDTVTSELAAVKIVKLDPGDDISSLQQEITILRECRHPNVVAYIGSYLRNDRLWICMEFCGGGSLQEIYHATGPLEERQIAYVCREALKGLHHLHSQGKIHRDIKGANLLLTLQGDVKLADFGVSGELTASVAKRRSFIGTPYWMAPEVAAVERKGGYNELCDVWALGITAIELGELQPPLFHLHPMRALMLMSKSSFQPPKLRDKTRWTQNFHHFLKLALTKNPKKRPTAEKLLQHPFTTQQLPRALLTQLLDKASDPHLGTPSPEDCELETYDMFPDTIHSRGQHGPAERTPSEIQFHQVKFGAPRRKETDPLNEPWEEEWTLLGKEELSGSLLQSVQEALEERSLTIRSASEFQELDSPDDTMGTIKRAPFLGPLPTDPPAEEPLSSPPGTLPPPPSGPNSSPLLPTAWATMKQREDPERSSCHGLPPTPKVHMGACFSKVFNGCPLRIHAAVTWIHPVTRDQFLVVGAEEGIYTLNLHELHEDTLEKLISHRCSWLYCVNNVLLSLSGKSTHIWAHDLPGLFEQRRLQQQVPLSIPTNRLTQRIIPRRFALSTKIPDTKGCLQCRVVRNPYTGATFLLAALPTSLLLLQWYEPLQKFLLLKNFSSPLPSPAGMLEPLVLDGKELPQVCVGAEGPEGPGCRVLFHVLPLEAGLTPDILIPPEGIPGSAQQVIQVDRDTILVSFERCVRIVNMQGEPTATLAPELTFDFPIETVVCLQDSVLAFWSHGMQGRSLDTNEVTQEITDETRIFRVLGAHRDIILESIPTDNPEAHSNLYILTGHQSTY

[19] = target: T5, Mitogen-activated protein kinase kinase kinase kinase 2 (Homo sapiens); details: at 1 µM
[20] = target: Mitogen-activated protein kinase kinase kinase kinase 4 (Homo sapiens) (UniProt O95819); details: at 0.1 µM

Sequence of High affinity nerve growth factor receptor (Homo sapiens) (P04629 33-796 limits assumed): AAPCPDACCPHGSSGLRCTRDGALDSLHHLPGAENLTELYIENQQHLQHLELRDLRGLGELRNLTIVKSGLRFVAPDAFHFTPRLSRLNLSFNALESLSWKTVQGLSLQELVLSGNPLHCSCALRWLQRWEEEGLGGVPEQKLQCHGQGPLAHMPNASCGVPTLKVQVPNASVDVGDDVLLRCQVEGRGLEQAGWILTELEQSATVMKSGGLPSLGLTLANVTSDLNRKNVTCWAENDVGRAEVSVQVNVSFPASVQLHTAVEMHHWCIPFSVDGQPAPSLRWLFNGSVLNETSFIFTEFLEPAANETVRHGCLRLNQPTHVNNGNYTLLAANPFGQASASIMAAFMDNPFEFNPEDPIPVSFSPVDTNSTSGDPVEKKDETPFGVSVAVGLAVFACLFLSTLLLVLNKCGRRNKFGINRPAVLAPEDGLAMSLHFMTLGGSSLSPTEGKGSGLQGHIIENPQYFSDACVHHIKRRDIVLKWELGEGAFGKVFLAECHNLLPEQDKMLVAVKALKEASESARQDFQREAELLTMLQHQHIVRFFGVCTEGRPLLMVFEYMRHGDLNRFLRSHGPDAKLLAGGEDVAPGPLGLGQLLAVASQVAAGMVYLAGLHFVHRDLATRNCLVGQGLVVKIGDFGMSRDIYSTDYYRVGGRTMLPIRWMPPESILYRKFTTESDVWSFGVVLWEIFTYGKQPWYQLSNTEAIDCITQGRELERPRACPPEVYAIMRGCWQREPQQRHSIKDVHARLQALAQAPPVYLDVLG
Sequence of Serine/threonine-protein kinase 10 (Homo sapiens) (O94804 whole entry, looked up): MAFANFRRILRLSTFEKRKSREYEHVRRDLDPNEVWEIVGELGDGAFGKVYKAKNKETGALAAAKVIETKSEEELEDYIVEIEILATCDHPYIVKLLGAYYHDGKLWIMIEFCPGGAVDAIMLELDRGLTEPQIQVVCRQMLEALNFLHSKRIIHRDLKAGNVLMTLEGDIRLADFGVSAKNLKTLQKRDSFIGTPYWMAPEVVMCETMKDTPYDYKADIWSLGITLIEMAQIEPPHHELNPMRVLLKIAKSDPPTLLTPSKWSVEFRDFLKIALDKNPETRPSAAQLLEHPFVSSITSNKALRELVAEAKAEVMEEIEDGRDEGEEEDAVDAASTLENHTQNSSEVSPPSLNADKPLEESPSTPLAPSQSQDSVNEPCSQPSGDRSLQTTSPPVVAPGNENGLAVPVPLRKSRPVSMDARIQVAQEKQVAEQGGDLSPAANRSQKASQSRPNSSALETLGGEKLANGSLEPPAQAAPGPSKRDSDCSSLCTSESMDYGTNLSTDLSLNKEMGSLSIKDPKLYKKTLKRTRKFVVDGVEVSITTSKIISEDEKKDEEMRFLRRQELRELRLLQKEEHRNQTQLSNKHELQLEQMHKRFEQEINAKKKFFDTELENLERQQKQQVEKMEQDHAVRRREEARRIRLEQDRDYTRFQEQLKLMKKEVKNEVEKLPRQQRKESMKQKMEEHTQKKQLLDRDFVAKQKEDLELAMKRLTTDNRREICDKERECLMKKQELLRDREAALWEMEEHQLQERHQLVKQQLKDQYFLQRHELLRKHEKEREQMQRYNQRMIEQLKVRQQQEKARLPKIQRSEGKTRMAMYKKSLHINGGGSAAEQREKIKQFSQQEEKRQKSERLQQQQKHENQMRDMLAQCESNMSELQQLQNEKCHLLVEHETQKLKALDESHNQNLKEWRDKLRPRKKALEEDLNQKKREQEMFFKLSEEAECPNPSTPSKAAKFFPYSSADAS
Sequence of Non-receptor tyrosine-protein kinase TYK2 (Homo sapiens) (P29597 whole entry): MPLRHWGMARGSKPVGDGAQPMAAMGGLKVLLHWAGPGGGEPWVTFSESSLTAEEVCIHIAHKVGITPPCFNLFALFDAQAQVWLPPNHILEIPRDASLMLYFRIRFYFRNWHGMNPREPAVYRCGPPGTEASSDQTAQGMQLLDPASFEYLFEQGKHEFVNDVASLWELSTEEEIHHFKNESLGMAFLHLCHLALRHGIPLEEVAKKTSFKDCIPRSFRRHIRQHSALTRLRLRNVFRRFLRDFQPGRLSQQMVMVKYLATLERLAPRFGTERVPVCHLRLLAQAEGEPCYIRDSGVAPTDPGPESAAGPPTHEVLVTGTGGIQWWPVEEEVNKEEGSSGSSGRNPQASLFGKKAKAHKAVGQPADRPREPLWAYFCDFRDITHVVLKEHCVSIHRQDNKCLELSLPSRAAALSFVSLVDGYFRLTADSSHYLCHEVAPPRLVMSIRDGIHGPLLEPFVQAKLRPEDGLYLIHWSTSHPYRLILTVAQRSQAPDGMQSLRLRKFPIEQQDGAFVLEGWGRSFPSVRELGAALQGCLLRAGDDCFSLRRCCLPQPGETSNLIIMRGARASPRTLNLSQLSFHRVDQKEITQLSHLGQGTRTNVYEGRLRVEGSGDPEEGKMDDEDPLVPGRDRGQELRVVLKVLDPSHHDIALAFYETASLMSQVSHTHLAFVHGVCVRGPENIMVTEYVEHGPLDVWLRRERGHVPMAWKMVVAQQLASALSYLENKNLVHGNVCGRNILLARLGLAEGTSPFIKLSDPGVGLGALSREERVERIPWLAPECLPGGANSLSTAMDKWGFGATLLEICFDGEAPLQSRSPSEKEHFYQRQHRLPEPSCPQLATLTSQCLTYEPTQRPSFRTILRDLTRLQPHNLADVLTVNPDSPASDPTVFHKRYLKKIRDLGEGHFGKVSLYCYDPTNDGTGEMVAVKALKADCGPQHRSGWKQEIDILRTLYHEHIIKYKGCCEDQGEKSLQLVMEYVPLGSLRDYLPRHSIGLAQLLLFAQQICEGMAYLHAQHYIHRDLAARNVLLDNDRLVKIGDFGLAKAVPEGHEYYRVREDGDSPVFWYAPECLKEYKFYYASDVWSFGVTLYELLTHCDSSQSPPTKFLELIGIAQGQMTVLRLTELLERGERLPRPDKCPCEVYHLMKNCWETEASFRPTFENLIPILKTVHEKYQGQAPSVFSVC
Sequence of NT-3 growth factor receptor (Homo sapiens) (Q16288 32-839 limits assumed): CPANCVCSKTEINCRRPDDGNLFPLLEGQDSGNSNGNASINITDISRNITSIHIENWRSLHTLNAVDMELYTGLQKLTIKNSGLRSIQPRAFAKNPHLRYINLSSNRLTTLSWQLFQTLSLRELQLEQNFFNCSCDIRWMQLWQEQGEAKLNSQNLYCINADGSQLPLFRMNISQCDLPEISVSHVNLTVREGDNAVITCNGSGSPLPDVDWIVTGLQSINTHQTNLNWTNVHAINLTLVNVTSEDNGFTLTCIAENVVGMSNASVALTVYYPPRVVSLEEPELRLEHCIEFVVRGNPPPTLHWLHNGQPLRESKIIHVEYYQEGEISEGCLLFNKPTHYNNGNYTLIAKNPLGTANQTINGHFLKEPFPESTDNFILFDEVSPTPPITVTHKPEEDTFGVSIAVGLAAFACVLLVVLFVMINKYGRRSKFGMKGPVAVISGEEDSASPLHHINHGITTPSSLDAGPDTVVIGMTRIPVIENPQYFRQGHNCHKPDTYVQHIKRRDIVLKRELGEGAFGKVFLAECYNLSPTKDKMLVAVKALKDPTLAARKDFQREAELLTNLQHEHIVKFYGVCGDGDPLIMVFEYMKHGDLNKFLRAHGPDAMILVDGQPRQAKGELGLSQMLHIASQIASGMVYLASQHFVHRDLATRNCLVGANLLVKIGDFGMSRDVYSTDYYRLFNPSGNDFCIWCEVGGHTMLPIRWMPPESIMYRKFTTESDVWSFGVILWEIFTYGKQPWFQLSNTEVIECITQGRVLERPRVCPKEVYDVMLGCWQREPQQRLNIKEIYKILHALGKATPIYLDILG
Sequence of Aurora kinase B (Homo sapiens) (Q96GD4 whole entry): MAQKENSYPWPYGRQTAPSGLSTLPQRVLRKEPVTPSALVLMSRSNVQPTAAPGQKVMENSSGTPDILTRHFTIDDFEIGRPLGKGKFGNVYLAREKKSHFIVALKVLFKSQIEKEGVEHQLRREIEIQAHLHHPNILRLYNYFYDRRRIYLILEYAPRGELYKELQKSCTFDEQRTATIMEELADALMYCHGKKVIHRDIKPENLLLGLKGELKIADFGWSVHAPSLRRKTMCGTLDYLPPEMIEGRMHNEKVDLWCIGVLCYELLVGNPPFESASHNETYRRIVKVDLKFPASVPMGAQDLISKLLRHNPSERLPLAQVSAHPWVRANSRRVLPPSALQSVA
Sequence of BDNF/NT-3 growth factors receptor (Homo sapiens) (Q16620 32-822 limits assumed): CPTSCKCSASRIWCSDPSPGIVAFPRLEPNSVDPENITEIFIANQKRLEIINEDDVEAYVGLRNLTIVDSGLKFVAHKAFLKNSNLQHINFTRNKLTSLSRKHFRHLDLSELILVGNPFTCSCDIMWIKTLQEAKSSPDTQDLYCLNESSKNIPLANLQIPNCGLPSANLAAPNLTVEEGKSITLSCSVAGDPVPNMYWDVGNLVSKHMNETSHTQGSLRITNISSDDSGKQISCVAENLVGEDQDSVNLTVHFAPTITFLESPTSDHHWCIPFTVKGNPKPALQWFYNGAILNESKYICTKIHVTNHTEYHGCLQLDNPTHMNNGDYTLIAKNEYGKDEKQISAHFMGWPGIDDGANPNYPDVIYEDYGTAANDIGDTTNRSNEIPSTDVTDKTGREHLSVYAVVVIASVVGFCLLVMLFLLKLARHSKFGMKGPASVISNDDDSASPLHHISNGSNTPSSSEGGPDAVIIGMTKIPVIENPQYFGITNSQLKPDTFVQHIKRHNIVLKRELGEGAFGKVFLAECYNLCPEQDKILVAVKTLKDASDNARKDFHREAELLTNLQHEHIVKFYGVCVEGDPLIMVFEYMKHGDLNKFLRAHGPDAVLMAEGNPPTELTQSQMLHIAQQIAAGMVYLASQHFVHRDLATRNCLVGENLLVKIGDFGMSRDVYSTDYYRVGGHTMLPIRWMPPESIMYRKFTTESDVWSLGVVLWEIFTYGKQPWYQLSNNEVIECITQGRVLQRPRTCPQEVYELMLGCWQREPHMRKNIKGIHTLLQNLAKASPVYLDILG

| SMILES | inhibition [1] | inhibition [2] | inhibition [3] | inhibition [4] | inhibition [5] | inhibition [6] | inhibition [7] | inhibition [8] | inhibition [9] | inhibition [10] | inhibition [11] | inhibition [12] | inhibition [13] | inhibition [14] | inhibition [15] | inhibition [16] | inhibition [17] | inhibition [18] | inhibition [19] | inhibition [20] |
| --- | --- | --- | --- | --- | --- | --- | --- | --- | --- | --- | --- | --- | --- | --- | --- | --- | --- | --- | --- | --- |
| COc1cc(/C=N/Nc2ncnc3[nH]ncc23)ccc1O | 3.15% | 3.49% | 10.7% | 2.95% | 11.2% | 5.2% | 24.9% | -2.44% | 13.4% | 6.3% | 55.1% | 9.45% | 42.1% | 6.8% | 66% | 5.88% | 19.5% | 1.7% | 9.66% | 7.81% |
| CCn1c(-c2nonc2N)nc2c(C#CC(C)(C)O)nc(OC[C@H](N)c3ccccc3)cc21 | 3.54% | 1.58% | 2.5% | 1.64% | 6.42% | 7.32% | 3.73% | -2.11% | 11.2% | 2.4% | 2.98% | 3.29% | 5.24% | 1.89% | 2.08% | 7.07% | 28.8% | 3.33% | 16% | 4.79% |
| CCCN1CCC(c2ccc(Nc3nc(Nc4cc(F)ccc4C(N)=O)c4cc[nH]c4n3)c(OC)c2)CC1 | 3.87% | 4.25% | 9.14% | 2.83% | 7.22% | 3.85% | 6.29% | -2.8% | 83% | 2.78% | 10.4% | 1.95% | 3.04% | 0.37% | -4.81% | 7.74% | 29.2% | 10.2% | 51.6% | 28.1% |
| COC(=O)Nc1nc2ccc(Oc3ccc(NC(=O)Nc4cccc(Cl)c4)cc3)cc2[nH]1 | 41.6% | 8.53% | 22% | 11.7% | 26.1% | 0.76% | 2.29% | 2% | 3.42% | 2.85% | 0.65% | 16% | 22.7% | 16.6% | 35.3% | 14.1% | 27.1% | 0.77% | 7.45% | 0.19% |

— ChEMBL document CHEMBL1961873, “Compounds: GSK PKIS; Assays: Nanosyn kinase panel” (2012)
